Compounds with a hit are over-represented: about 5.4% of the library has one in this group of screens.
ALOX12 inhib: inhibitors of human 12-lipoxygenase (ALOX12). P18054. purified 12-hLO, xylenol orange hydroperoxide absorbance. Potency, µM (doses to about 57.1 µM), for inactives: at the top dose activity change, negative = inhibition, hits mostly inhibitors. 0.12% of 150,000 active. AID 1452; further: potency means the concentration at half of the fitted maximal effect; nearly all actives have a fitted effect of over 55% in size
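Purified human 12hLO (150 nM), preincubated 15 min with compound, then 40 uM arachidonic acid for 30 min, room temperature, Hepes pH 7.0 with 0.01% Triton X-100. Hydroperoxide detected by ferrous iron/xylenol orange; 573/405 nm absorbance ratio gives reaction progress.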
HPGD inh: inhibitors of human 15-hydroxyprostaglandin dehydrogenase (HPGD); P15428; purified HPGD, NADH fluorescence kinetic, PGE2 substrate; Potency, µM, for the others: at the top dose activity change, negative = inhibition, most hits filed as inhibitors; 4.3% of 150,000 active; active means well fitted inhibition curve with a large enough effect, not every such curve was filed as active; inconclusive means small, poorly fitted or top-dose-only effect, or another doubt; inactive means no such curve, though single readings can be large or run the other way; further: potency means the concentration at half of the fitted maximal effect
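20 nM HPGD preincubated 15 min at room temperature with compound in 50 mM Tris-HCl pH 8, 0.01% Tween 20. Started with 1 mM NAD+ and 30 uM prostaglandin E2; NADH fluorescence (360/450 nm) read 5 times over 30-s intervals, last minus first.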
PNC assembly inh: perinucleolar compartment assembly inhibition | 3.1% of 140,000 active | activity change (PNC), negative = inhibition, % at 10 µM | PC3M PTB-GFP, PNC prevalence imaging, 16 h; active compounds read low;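 active means readout at or below -70, meaning at least 70% loss of cells showing the perinucleolar compartment, a nuclear body marking cancer cells; inconclusive means readout between -30 and a set limit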;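 further: plate controls were DMSO wells for no effect and camptothecin positive control wells for full effect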
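Compounds are pinned in duplicate onto adhered PC3M cells stably expressing GFP-tagged PTB and incubated 16 h at 37 C. Cells are then fixed, nuclei stained with Hoechst, and PNC-positive cells counted.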
ALOX15B inhib: 15-hLO-2 (ALOX15B) enzyme inhibition | O15296 | purified 15hLO-2, xylenol orange hydroperoxide absorbance | Potency, µM (doses to about 57.1 µM), inactives show top-dose activity change, negative = inhibition, usual class: inhibitors | 0.56% of 110,000 active; further: potency means the concentration at half of the fitted maximal effect; nearly all actives have a fitted effect of over 60% in size
Target sequence (O15296 whole entry, looked up): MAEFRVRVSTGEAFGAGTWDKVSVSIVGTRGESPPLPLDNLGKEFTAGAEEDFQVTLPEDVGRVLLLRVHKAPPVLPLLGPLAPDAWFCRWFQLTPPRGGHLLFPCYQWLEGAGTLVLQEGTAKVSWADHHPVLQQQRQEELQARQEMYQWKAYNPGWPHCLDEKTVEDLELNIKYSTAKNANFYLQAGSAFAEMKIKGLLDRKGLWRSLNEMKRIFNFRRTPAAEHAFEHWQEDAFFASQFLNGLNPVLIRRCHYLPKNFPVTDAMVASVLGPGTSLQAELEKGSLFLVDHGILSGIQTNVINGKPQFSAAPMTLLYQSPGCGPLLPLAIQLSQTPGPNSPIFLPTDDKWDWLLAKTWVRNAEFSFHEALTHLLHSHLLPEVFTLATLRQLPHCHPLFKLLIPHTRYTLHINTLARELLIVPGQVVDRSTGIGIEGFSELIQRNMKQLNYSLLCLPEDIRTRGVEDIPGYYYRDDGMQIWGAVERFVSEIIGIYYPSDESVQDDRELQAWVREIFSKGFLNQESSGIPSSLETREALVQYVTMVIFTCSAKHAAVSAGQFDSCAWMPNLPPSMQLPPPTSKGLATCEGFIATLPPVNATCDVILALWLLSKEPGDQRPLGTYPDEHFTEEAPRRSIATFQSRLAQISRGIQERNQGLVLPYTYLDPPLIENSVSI
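Read-out: hydroperoxide product oxidises ferrous iron, measured as xylenol orange complex via the 573-to-405 nm absorbance ratio after 30 min. Reaction: 50 nM enzyme, 15 min compound preincubation, 45 uM arachidonic acid, 90 min RT, Hepes pH 7.5 with Triton X-100.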
IMPase Li cell: IMPase inhibition in cells with lithium potentiation; CHO-M1 cells, IP1 TR-FRET (IP-One), carbachol + lithium; Potency, µM (doses to about 59.4 µM), for inactives: top-dose activity, negative = IMPase inhibition, hits mostly inhibitors; 0.35% of 210,000 active;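 further: IP1 builds up when IMPase is blocked and the TR-FRET signal falls; potency means the concentration at half of the fitted maximal effect; plate controls were basal vehicle for no effect and high inhibitor control for full effect; nearly all actives have a fitted effect of over 50% in size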
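CHO cells stably expressing M1 receptor (2000/well) were cultured 16–30 h, then exposed to compounds with a small lithium addition for 30 min at 37C. IP1 was measured by TR-FRET competition; AC50 from Hill fits.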
IMPase inh: cell-permeable inhibitors of inositol monophosphatase (IMPase); CHO-M1 cells, IP1 accumulation, HTRF TR-FRET ratio; inhibition (IP1 accumulation), % at 46.1 µM; 120,000 tested, under 10 active; P97697; active means well fitted curve in the direction sought with a large enough effect in the signal ratio, not every such curve was filed as active; inconclusive means small, poorly fitted or top-dose-only effect, or a change in a side signal; inactive means no such curve, though single readings can be large or run the other way; the % refers to the signal ratio;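 further: cells stimulated with carbachol in lithium chloride buffer; plate controls were DMSO basal wells for no effect and reference inhibitor wells for full effect; higher means more IMPase inhibition seen as more IP1 and lower FRET ratio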
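The IP-One HTRF competitive assay in carbachol-stimulated CHO-M1 cells quantifies cellular IP1. Compounds spanned up to 46 uM final, and activity is expressed as AC50 from concentration-response fits of the ratio and donor data.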
The depositor's hits bear a star; ? = inconclusive; . = no result shown; [ ] = another dose, or the depositor's remark. Unless noted, the call rests on the fitted dose curve; in most records, active means well fitted curve in the direction sought with a large enough effect; inconclusive means small, poorly fitted or top-dose-only effect, or another doubt; inactive means no such curve, though single readings can be large; an effect the other way counts as inactive or inconclusive. Unless noted, on the % scale 0 is the no-effect control and ±100 the full control effect.

SMILES	ALOX12 inhib	HPGD inh	PNC assembly inh	ALOX15B inhib	IMPase Li cell	IMPase inh
COc1cc(NC(=O)c2cc3c(=O)n(C)c4ccccc4c3n2C)cc(OC)c1OC	2%	?	24	-4%	3.5µM*	?
Cc1noc(C)c1-c1nc(N2CCOCC2)c2ccccc2n1	-10%	25µM*	.	12%	1%	.
CCOC(=O)c1ccc(Nc2c(CC)c(C)nc3ncnn23)cc1	2%	-24%	-30	.	-3%	7
Cc1ccc(NC(=S)N/N=C/c2c(Cl)cccc2Cl)c(C)c1	?	-16%	-98*	.	7%	13
COc1ccccc1OCCCCOc1ccccc1C(C)=O	-1%	-8%	-10	.	9%	.
CC(C)N(Cc1nc(-c2ccccc2)no1)C(=O)CCCN1C(=O)c2ccccc2C1=O	-7%	-11%	11	-6%	-3%[38.3 µM]	10
CC1CCCN(c2ccc(C(=O)NCc3cccs3)cn2)C1 (centres undefined)	2%	28µM*	?	.	-3%	13
Cc1c(C(=O)N2CCCCC2)sc(NC(=O)c2ccco2)c1C#N	6%	16µM*	52	.	5%	8
CCOc1ccc(C(=O)NCc2ccco2)cc1	2%	28µM*	10	9%	2%[38.3 µM]	4
Cc1ccc(-n2nnnc2-c2nc3ccccc3s2)cc1	2%	-29%	-134*	.	-22%	.
CC1CCN(c2nnc(N3CCC(C)CC3)c3ccccc23)CC1	.	.	.	.	-5%	.
COc1ccc(-n2c(SCC(=O)Nc3ccccc3)nnc2-c2ccc(NS(=O)(=O)c3ccc(C)cc3)cc2)cc1	-8%	-2%	29	?	2%[38.3 µM]	-1
Cn1c2c(c(=O)c3ccccc31)CCC(C)(C)O2	2%	28µM*	?	.	-2%	.
COc1ccccc1NC(=O)c1cc2ccc(O)cc2o/c1=N\O	-11%	-17%	0	9%	-1%[38.3 µM]	7
Cc1ccc(C(=O)N2CCN(c3ccc(NC(=O)COc4ccccc4C)cc3)CC2)cc1	.	.	.	.	20%	.
CCOC(=O)CCSc1nc(-c2ccc3c(c2)OCO3)cc(C(F)(F)F)c1C#N	-6%	?	0	-9%	?	-4
Cn1c(SCC(=O)Nc2ccc3nc(SCC(=O)N4CCCC4)sc3c2)nnc1-c1ccccc1	-11%	4µM*	-22	-27%	8%[38.3 µM]	?
CC(=O)NC(=S)Nc1ccc(NC(=O)COc2ccc(C(C)C)cc2)cc1	-2%	-5%	6	.	-1%	.
O=C(O)C1C2C=CC(O2)C1C(=O)NCc1ccc(Cl)cc1 (centres undefined)	0%	6%	-131*	-1%	-5%	19
FC(F)C(F)(F)C(F)(F)C(F)(F)c1cc(-c2ccccc2)n[nH]1	-19%	16µM*	-4	-17%	50%[38.3 µM]	6
C=CC1=C(C(=O)O)N2C(=O)C(NC(=O)/C(=N\O)c3csc(N)n3)C2SC1 (centres undefined)	-4%	-13%	.	15%	14%	.
C=CCn1c(SCC(=O)Nc2ccc3c(c2)OCCO3)nnc1-c1ccccn1	-1%	-6%	-81*	-1%	-10%[38.3 µM]	?
CC1CCN(C(=O)CSc2nc(N)cc(N)n2)CC1	0%	16µM*	19	5%	-4%[38.3 µM]	5
Cc1cccc(CNc2ncncc2-c2cccc(NS(C)(=O)=O)c2)c1	-5%	16µM*	.	-15%	21%	.
O=S(=O)(/N=S1/CC=CCN1S(=O)(=O)c1ccccc1)c1ccccc1 (centres undefined)	-21%	7.9µM*	?	15%[2.29 µM]	37%[38.3 µM]	1
SMILES	ALOX12 inhib	HPGD inh	PNC assembly inh	ALOX15B inhib	IMPase Li cell	IMPase inh
CC(=O)/C(=C\c1ccccc1F)C(=O)c1ccccc1	-6%[11.4 µM]	-10%	.	-5%[11.4 µM]	6%	.
CC(C)c1cc(C(=O)Nc2cc(Br)ccc2O)no1	-1%	8.9µM*	34	-17%	32%[38.3 µM]	4
Cn1cccc1C(=O)N1CCC2(CC1)CN(C(c1ccccc1)c1ccccc1)C2	1%	-16%	.	2%	6%	.
CCCC(=O)c1ccc2c(c1)OCCO2	-3%	28µM*	-27	-10%	23%[38.3 µM]	-1
COc1ccc(-c2nc3oc4cc(OC)ccc4c(=O)c3c(=O)n2Cc2ccco2)cc1	-2%	?	16	?	?	-1
CC(=O)c1ccc(N2CCN(C(=O)c3cc(-c4cccnc4)nc4ccc(Br)cc34)CC2)cc1	.	.	.	.	-8%	.
O=C(O)CCCC(=O)N1CCN(c2cccc(Cl)c2)CC1	-1%	-25%	-99*	-6%	-12%[38.3 µM]	-5
O=C(c1ccc(CNS(=O)(=O)c2cccc(C(F)(F)F)c2)cc1)N1CCOCC1	-1%	14µM*	23	-3%	37%[38.3 µM]	?
Cc1ccc(S(=O)(=O)N2CCC(C(=O)O)(c3ccccc3)CC2)cc1	1%[11.4 µM]	-4%	.	-3%[11.4 µM]	0%	.
Nc1ccc([N+](=O)[O-])c(N)c1	-4%	-11%	.	-12%	21%	.
Cc1c2c(nc3c(C(=O)NC4CC4)cnn13)CCCC2	-5%	20µM*	14	5%	10%[38.3 µM]	1
CCN1C(=O)C(O)(CC(=O)/C=C/C=C/c2ccccc2)c2ccccc21 (centres undefined)	2%	-22%	28	-2%	12%[38.3 µM]	9
Cc1ccc(OCC(=O)Nc2ccc(N(C)C)cc2)cc1	-1%	-7%	5	-4%	8%[38.3 µM]	-6
O=C(O)CCNc1ncnc2nc[nH]c12	-3%[11.4 µM]	-2%	.	-5%[11.4 µM]	-2%	.
CCC(NC(=O)Nn1cnnc1)(C(F)(F)F)C(F)(F)F	1%	-17%	-100*	.	4%	17
CC(C)C(c1nnnn1C1CCCCC1)N1CCCc2ccccc21 (centres undefined)	1%	-10%	1	.	17%	7
CC(=O)OC(C(=O)c1ccccc1)c1ccccc1 (centres undefined)	-4%	-15%	.	-6%	9%	.
COc1ccc(NC(=O)c2ccccc2NS(C)(=O)=O)cc1OC	-3%	-16%	?	9%[2.29 µM]	8%[38.3 µM]	2
O=C(c1ccc(S(=O)(=O)Cc2cc(F)ccc2F)c([N+](=O)[O-])c1)N1CCCCC1	3%	14µM*	-29	.	20%	19
N#Cc1cc2c(=O)n3ccccc3nc2n(CCN2CCOCC2)c1=O	1%	?	-12	-23%	1%[38.3 µM]	-3
C=CCN=C(NC#N)SCc1ccccc1	0%	2%	34	-4%	-17%[38.3 µM]	3
CC1=C(C(=O)Nc2ccc(Cl)cc2)C(c2cccs2)n2nc(SCc3cccc(C)c3)nc2N1 (centres undefined)	.	.	.	.	.	-3
CC(=O)c1c(C)cc(C)c(CSc2nc(C)cc(=O)[nH]2)c1C	-8%	?	-112*	-2%	6%[38.3 µM]	-5

Compound activity deposited in PubChem BioAssay by National Center for Advancing Translational Sciences (NCATS).
